PubChem BioAssay (NCATS)
Results filed as inconclusive are left out. The source made the active and inactive calls. Unless noted, the call rests on the fitted dose curve.

Legend:
[1] = target: Estrogen receptor (Homo sapiens) (UniProt P03372); test: qHTS assay for small molecule antagonists of estrogen receptor alpha signaling (AID 588513; active means well fitted curve in the direction sought with a large enough effect in the signal ratio, with a control signal flat, not every such curve was filed as active; the % refers to the signal ratio; further: on the % scale 0 is the no-effect control and ±100 the full control effect)
Chain of Estrogen receptor (Homo sapiens) (P03372 whole entry, looked up): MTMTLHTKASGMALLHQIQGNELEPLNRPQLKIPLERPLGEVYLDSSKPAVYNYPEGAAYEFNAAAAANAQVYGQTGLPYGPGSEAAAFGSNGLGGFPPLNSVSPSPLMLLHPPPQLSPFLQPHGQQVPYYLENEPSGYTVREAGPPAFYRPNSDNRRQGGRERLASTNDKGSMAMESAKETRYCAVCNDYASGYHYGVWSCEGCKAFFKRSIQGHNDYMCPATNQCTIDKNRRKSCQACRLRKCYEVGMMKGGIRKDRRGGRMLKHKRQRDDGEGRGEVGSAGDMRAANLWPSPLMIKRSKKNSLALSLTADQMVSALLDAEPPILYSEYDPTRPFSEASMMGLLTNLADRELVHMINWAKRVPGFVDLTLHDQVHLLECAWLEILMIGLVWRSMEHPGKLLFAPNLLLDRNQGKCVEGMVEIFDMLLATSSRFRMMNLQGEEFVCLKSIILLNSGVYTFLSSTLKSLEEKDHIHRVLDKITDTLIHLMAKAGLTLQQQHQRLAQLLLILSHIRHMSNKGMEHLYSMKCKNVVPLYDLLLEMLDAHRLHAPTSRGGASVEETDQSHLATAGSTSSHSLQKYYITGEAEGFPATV
Procedure, shortened: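 ER-alpha-UAS-bla GripTite HEK 293 cells in 2% charcoal/dextran-treated FBS medium; compounds titrated (1:2, duplicate), then stimulated with 0.5 nM 17-beta-estradiol for 18 h at 37C. CCF4 beta-lactamase fluorescence; Hill-fit IC50 and efficacy.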

[2] = target: Estrogen receptor (Homo sapiens) (UniProt P03372); test: qHTS assay for small molecule agonists of estrogen receptor alpha signaling (AID 588514);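 further: 0% = vehicle only and 100% = reference agonist; nearly all actives have a fitted effect of over 70% in size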
Procedure, shortened: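 Cells were plated at 5000/well, incubated 4 hrs at 37 C, dosed with compound titration series, incubated 18 hrs at 37 C, loaded with CCF4 dye for 2 hrs at RT, then fluorescence was read.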

[3] = target: Glucocorticoid receptor (Homo sapiens) (UniProt P04150); test: qHTS assay for small molecule agonists of glucocorticoid receptor signaling (AID 588532; active means well fitted curve in the direction sought with a large enough effect in the signal ratio, with a control signal flat; the % refers to the signal ratio;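 further: 100% = dexamethasone at 0.1 µM and 0% = DMSO only wells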); details: HeLa MMTV-bla, beta-lactamase ratio, agonist, 18 h; activation: stronger effect = higher value, percent of dexamethasone control, DMSO zero
Chain of Glucocorticoid receptor (Homo sapiens) (P04150 whole entry, looked up): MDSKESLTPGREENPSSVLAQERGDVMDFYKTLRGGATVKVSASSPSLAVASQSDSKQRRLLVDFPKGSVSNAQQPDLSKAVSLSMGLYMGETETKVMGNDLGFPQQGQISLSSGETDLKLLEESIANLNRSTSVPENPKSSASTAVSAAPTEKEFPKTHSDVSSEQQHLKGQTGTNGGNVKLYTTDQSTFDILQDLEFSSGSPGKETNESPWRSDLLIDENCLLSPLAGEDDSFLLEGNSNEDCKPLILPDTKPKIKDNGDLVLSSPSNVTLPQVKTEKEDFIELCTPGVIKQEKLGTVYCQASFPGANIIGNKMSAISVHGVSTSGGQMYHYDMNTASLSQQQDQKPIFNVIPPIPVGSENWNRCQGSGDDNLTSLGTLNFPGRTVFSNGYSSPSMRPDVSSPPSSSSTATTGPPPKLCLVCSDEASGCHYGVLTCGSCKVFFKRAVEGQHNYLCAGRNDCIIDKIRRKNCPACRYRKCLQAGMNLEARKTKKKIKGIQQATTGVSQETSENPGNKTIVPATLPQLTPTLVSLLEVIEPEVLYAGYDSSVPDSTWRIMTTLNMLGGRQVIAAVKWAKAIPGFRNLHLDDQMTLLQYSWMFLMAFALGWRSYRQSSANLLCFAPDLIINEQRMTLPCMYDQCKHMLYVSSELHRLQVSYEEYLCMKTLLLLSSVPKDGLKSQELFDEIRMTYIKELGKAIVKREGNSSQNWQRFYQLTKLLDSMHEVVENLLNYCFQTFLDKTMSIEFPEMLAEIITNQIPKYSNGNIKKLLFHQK
Procedure, shortened: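 HeLa GRE-bla reporter cells; 18 h compound exposure at 37 C; 2 h CCF4 loading at room temperature; fluorescence at 460 and 530 nm; EC50 by Hill equation.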

[4] = target: Peroxisome proliferator-activated receptor delta (Homo sapiens) (UniProt Q03181); test: qHTS assay for small molecule agonists of peroxisome proliferator-activated receptor delta signaling (AID 588534);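 further: 0% = DMSO basal wells and 100% = positive control agonist at 10 µM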
Chain of Peroxisome proliferator-activated receptor delta (Homo sapiens) (Q03181 whole entry, looked up): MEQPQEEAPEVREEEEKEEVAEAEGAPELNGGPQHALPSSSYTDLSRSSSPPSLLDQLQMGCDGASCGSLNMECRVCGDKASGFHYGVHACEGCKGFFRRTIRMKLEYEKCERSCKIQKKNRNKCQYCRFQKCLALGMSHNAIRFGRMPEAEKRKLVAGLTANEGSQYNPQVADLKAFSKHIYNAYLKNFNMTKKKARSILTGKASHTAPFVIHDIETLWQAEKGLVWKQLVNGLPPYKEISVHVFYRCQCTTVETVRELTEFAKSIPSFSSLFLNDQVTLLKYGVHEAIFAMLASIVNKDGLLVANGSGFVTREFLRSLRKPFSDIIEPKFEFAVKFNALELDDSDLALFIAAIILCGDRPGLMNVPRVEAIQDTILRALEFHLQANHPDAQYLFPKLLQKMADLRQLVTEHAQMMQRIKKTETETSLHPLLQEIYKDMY
Procedure, shortened: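 Fluorescence from CCF4 substrate cleavage by beta-lactamase reporter, read 2 hrs at RT, measured agonist activity. Compounds were tested with 18 hrs exposure at 37 C. Concentration-response data fitted to Hill equation.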

[5] = target: Peroxisome proliferator-activated receptor gamma (Homo sapiens) (UniProt P37231); test: qHTS assay for small molecule agonists of peroxisome proliferator-activated receptor gamma signaling (AID 588536; active means well fitted curve in the direction sought with a large enough effect in the signal ratio, with a control signal flat, not every such curve was filed as active; the % refers to the signal ratio;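 further: 0% = DMSO basal wells and 100% = rosiglitazone at 2 µM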)
Chain of Peroxisome proliferator-activated receptor gamma (Homo sapiens) (P37231 whole entry, looked up): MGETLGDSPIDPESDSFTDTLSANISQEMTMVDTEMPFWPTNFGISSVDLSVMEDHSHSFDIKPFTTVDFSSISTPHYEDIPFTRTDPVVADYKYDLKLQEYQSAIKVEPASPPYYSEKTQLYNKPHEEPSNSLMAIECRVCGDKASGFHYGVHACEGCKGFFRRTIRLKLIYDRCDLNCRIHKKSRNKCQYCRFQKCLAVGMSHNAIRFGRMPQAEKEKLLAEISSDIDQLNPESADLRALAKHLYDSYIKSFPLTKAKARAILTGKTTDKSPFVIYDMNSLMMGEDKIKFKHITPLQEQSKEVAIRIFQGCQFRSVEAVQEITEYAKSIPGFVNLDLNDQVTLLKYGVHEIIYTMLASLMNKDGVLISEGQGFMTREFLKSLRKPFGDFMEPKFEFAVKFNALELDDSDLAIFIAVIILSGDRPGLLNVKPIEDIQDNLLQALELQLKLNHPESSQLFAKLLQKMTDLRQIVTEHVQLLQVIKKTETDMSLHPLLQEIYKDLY
Procedure, shortened: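 Ratiometric blue/green fluorescence (405 nm excitation; 460 and 530 nm emission) from CCF4-loaded HEK293 reporter cells serves as signal. Exposure to test compounds lasts 16 h at 37 C in medium containing 1% charcoal/dextran-treated serum.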

[6] = target: Vitamin D3 receptor (Homo sapiens) (UniProt P11473); test: qHTS assay for small molecule antagonists of vitamin D receptor signaling (AID 588541);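 further: receptor activated by calcitriol during compound treatment; series mostly up to about 77 µM; on the % scale 0 is the no-effect control and ±100 the full control effect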
Chain of Vitamin D3 receptor (Homo sapiens) (P11473 whole entry, looked up): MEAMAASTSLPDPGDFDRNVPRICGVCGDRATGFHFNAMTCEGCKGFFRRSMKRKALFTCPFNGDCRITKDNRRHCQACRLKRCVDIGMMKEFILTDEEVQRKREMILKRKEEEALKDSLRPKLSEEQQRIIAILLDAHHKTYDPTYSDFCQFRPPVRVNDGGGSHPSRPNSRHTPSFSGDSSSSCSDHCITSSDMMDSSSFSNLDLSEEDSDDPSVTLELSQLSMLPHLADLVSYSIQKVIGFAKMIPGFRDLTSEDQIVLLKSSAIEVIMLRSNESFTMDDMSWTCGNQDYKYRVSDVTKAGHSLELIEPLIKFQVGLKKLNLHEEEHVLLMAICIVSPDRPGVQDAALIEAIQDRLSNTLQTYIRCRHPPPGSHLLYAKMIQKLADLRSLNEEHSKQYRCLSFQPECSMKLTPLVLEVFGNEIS
Procedure, shortened: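 VDR-UAS-bla HEK293T cells in 2% charcoal-stripped FBS were stimulated with 1-alpha,25-dihydroxyvitamin D3 (3 nM final) plus compound for 16 h at 37 C. The beta-lactamase CCF4 readout was normalized to 50 nM agonist and DMSO, and Hill fits gave IC50.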

[7] = target: Vitamin D3 receptor (Homo sapiens) (UniProt P11473); test: qHTS assay for small molecule agonists of vitamin D receptor signaling (AID 588543);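 further: 0% = DMSO basal and 100% = reference agonist control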
Procedure, shortened: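 VDR-UAS-bla HEK293T cells, 2000/well, 2% charcoal-stripped FBS; compound titration 16 h at 37 C; CCF4 beta-lactamase ratio read. Normalized to 50 nM 1-alpha,25-dihydroxyvitamin D3 (100%) and DMSO; Hill fit gives EC50, efficacy.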

[8] = target: Thyroid hormone receptor beta (Homo sapiens) (UniProt P10828); test: qHTS assay for small molecule agonists of thyroid hormone receptor beta signaling (AID 588545)
Chain of Thyroid hormone receptor beta (Homo sapiens) (P10828 whole entry, looked up): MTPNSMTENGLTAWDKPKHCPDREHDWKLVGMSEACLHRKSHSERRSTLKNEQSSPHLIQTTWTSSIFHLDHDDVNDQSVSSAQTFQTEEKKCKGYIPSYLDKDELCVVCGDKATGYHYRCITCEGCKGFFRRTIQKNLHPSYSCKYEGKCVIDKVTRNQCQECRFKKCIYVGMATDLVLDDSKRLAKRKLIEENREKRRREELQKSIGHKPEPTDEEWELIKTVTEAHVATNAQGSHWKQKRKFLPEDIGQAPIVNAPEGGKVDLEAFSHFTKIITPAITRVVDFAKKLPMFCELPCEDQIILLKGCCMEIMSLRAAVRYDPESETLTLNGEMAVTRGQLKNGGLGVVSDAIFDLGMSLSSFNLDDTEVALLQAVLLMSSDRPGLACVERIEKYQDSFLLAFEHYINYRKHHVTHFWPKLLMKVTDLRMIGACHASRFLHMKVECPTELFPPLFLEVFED
Procedure, shortened: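 Cells (2500/well) were seeded, incubated 4 hrs at 37 C, dosed with a compound series, incubated 18 hrs, loaded with CCF4 dye for 2 hrs at RT, then read for fluorescence. Data were scaled between DMSO (0%) and 10 nM T3 (100%).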

[9] = qHTS assay for small molecule antagonists of retinoid X receptor alpha signaling (AID 588546; active means well fitted inhibition curve with a large enough effect in the signal ratio, with a control signal flat, not every such curve was filed as active; the % refers to the signal ratio;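 further: cells stimulated with 9-cis-retinoic acid as agonist; on the % scale 0 is the no-effect control and ±100 the full control effect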); details: HEK293T RXRa-UAS-bla, beta-lactamase ratio, antagonist mode; measured here: W530 green channel, cytotoxicity proxy
Procedure, shortened: (§1)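 Beta-lactamase reporter inhibition, read as CCF4 fluorescence ratio (ex 405, em 460/530 nm) after 2 h at RT. HEK293T UAS-bla cells, 2500/well, were stimulated with 9-cis-RA at 500 or 100 nM final alongside test compound for 18 h at 37 C.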

[10] = target: Retinoic acid receptor RXR-alpha (Homo sapiens) (UniProt P19793); test: as above; details: HEK293T RXRa-UAS-bla, beta-lactamase ratio, antagonist mode
Chain of Retinoic acid receptor RXR-alpha (Homo sapiens) (P19793 whole entry, looked up): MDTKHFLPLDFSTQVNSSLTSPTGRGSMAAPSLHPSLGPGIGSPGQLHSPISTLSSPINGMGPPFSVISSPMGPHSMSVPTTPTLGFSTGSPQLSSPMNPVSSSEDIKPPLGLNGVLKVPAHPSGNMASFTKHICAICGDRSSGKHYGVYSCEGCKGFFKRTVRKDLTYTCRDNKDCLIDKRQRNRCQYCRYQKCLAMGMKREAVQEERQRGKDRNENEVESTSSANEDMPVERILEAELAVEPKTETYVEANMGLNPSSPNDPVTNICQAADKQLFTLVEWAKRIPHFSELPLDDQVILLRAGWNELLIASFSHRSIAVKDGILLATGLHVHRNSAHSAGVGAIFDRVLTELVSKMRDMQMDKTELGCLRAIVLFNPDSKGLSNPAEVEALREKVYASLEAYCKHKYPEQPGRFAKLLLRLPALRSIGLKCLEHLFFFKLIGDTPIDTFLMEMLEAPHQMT
Procedure, shortened: as §1

[11] = qHTS assay for small molecule activators of the p53 signaling pathway (AID 651743; active means well fitted activation curve with a large enough effect in the signal ratio, not every such curve was filed as active; the % refers to the signal ratio; further: series mostly up to about 92 µM; % of control where 0% means no effect); details: HCT-116 p53RE-bla, beta-lactamase FRET ratio, 16 h; activation: stronger effect = higher value
Procedure, shortened: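 p53RE-bla HCT-116 cells carrying a beta-lactamase reporter under p53 response elements were exposed to compounds for 16 hours at 37 C. Reporter activity read as fluorescence after 2 hours at room temperature with LiveBLAzer B/G FRET substrate.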

[12] = qHTS assay for small molecule activators of the nuclear factor-kappa B (NF-kB) signaling pathway (AID 651749; active means well fitted activation curve with a large enough effect in the signal ratio; the % refers to the signal ratio; further: series mostly up to about 77 µM; % of control where 0% means no effect); details: NF-kB-bla ME-180 cells, beta-lactamase FRET ratio, 16 h; activation: stronger effect = higher value
Procedure, shortened: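 NF-kB-bla ME-180 cells carrying a beta-lactamase reporter under an NF-kB response element, 2,000 cells/well, exposed to compound for 16 hr at 37C; FRET-based beta-lactamase fluorescence read-out of pathway activation.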

[13] = qHTS assay for environmental chemicals that activate the Aryl hydrocarbon Receptor (AhR) signaling pathway (AID 651777; active means well fitted curve in the direction sought with a large enough effect; an effect the other way counts as inactive or inconclusive; further: % of control where 0% means no effect; nearly all actives have a fitted effect of over 15% in size); details: 1A2-DRE human hepatoma cells, luciferase, 24 h; activation: stronger effect = higher value
Procedure, shortened: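 Quantitative HTS in stably transfected human liver-derived cells whose luciferase gene sits downstream of the CYP1A2 promoter and dioxin response element. After 24 hr exposure at 37 C, One-Glo luminescence was measured.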

[14] = target: Peroxisome proliferator-activated receptor alpha (Homo sapiens) (UniProt Q07869); test: qHTS assay for small molecule agonists of the peroxisome proliferator-activated receptor alpha (PPARalpha) signaling pathway (AID 651778; active means well fitted curve in the direction sought with a large enough effect; an effect the other way counts as inactive or inconclusive; further: % of control where 0% means no effect); details: PathHunter PPARalpha complementation, chemiluminescence, 6 h; max response: stronger effect = higher value
Chain of Peroxisome proliferator-activated receptor alpha (Homo sapiens) (Q07869 whole entry, looked up, the tested form may be a part): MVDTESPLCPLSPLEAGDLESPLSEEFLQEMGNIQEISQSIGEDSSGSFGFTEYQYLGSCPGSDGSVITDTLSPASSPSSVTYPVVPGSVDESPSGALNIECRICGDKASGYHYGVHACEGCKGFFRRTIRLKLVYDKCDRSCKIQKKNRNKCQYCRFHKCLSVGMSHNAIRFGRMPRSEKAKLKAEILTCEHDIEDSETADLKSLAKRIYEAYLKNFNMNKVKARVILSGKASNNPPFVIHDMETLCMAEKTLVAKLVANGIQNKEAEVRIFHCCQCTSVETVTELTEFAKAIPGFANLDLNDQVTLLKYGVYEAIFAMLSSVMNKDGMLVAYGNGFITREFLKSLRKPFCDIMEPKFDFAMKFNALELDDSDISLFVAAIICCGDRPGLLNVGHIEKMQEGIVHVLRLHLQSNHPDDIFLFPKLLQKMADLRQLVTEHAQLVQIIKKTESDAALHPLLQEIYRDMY
Procedure, shortened: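 Enzyme-fragment complementation assay in which ligand-bound PPARalpha translocates and forms an active enzyme that generates chemiluminescence. Cells were plated overnight, exposed to compound for 6 hr at 37 C, and then given detection reagent for 60 min at room temperature.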

[15] = qHTS assay for small molecule agonists of the antioxidant response element (ARE) signaling pathway measured by Nrf2-dependant transcriptional activity (AID 720636; active means well fitted curve in the direction sought with a large enough effect in the repeat runs; an effect the other way counts as inactive or inconclusive; further: % of control where 0% means no effect)
Procedure, shortened: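 Quantitative HTS format in HepG2 cells stably expressing an ARE-luciferase reporter; 16 hr compound treatment at 37 C, luciferase signal detected with ONE-Glo.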

[16] = qHTS assay for small molecule agonists of the antioxidant response element (ARE) signaling pathway measured by Nrf2-dependant transcriptional activity - cell viability counter screen (AID 720653; active means well fitted curve in the direction sought with a large enough effect in the repeat runs; an effect the other way counts as inactive or inconclusive; further: on the % scale 0 is the no-effect control and ±100 the full control effect); details: ARE-bla HepG2 viability, CellTiter-Glo ATP luminescence, 16 h; max response: stronger effect = lower value
Procedure, shortened: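 ARE-bla HepG2 cells treated with compounds for 16 h at 37C; this counter screen measures viability as intracellular ATP by CellTiter-Glo luminescence after 30 min at room temperature.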

[17] = qHTS assay for cell viability of HEK293 cells (AID 743288; active means well fitted curve in the direction sought with a large enough effect; an effect the other way counts as inactive or inconclusive; further: on the % scale 0 is the no-effect control and ±100 the full control effect; nearly all actives have a fitted effect of over 50% in size); details: ATP luminescence (CellTiter-Glo), 18 h; max response: stronger effect = lower value
Procedure, shortened: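 Parental HEK293 cells, 2,000 per well, preincubated at least 5 h at 37 C, then exposed to compounds in DMSO for 18 h at 37 C. Viability by CellTiter-Glo ATP luminescence after 30 min at room temperature.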

[18] = qHTS assay for cell viability of the p53RE-bla HCT-116 cell line (AID 743292; active means well fitted curve in the direction sought with a large enough effect; an effect the other way counts as inactive or inconclusive; further: on the % scale 0 is the no-effect control and ±100 the full control effect; nearly all actives have a fitted effect of over 55% in size)
Procedure, shortened: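 Viability of compound-treated p53RE-bla HCT-116 cells is taken from ATP-dependent luciferase luminescence. Treatment lasts 16 h at 37 C after a 5 h settling period; detection follows 30 min at room temperature.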

[19] = qHTS assay for small molecule agonists of retinoid X receptor alpha signaling (AID 588544); details: HEK293T RXRa-UAS-bla, beta-lactamase reporter, 18 h; 530 nm emission

CCOc1ccc(C(C)(C)COCc2cccc(Oc3ccccc3)c2)cc1
Potency [1]: inactive | Potency [2]: inactive | activation [3]: -0.996% (inactive) | outcome [4]: inactive | Potency [5]: inactive | Potency [6]: inactive | outcome [7]: inactive | Potency [8]: inactive | max response [9]: -7.02% | max response [10]: -7.6% (inactive) | activation [11]: -0.0413% (inactive) | activation [12]: 2.46% (inactive) | activation [13]: 1.55% (inactive) | max response [14]: -1.64% (inactive) | Potency [15]: inactive | max response [16]: -4.24% (inactive) | max response [17]: -6.28% (inactive) | Potency [18]: inactive

FC(F)(F)c1ccc(OCCCOc2c(Cl)cc(OCC=C(Cl)Cl)cc2Cl)nc1
Potency [1]: inactive | Potency [2]: inactive | activation [3]: 9.84% (inactive) | Potency [5]: inactive | Potency [6]: inactive | outcome [7]: inactive | max response [19]: 5.75% | Potency [8]: inactive | max response [9]: -14.8% | max response [10]: 3.21% (inactive) | activation [11]: 2.67% (inactive) | activation [12]: 0.158% (inactive) | activation [13]: -0.256% (inactive) | max response [14]: -0.598% (inactive) | max response [16]: -24.7% (inactive) | max response [17]: -6.52% (inactive) | Potency [18]: inactive

O=C1NCCN1Cc1ccc(Cl)nc1
Potency [1]: inactive | Potency [2]: inactive | outcome [4]: inactive | Potency [5]: inactive | Potency [6]: inactive | max response [19]: -6.75% | Potency [8]: inactive | max response [9]: -14.8% | max response [10]: -5.19% (inactive) | activation [11]: -0.206% (inactive) | activation [12]: -1.02% (inactive) | activation [13]: -0.434% (inactive) | max response [14]: -0.72% (inactive) | Potency [15]: inactive | max response [16]: 1.67% (inactive) | max response [17]: 1.96% (inactive) | Potency [18]: inactive

C=CC1(C)OC(=O)N(c2cc(Cl)cc(Cl)c2)C1=O (centres undefined)
Potency [1]: inactive | Potency [2]: inactive | activation [3]: -11.4% (inactive) | outcome [4]: inactive | Potency [5]: inactive | Potency [6]: inactive | outcome [7]: inactive | Potency [8]: inactive | max response [9]: -0.794% | max response [10]: -13.3% (inactive) | activation [12]: -0.261% (inactive) | activation [13]: -0.237% (inactive) | max response [14]: -2.56% (inactive) | Potency [15]: inactive | max response [16]: -7.58% (inactive) | max response [17]: -8.07% (inactive) | Potency [18]: inactive

O=c1[nH]c2ccccc2c(=O)o1
Potency [1]: inactive | Potency [2]: inactive | activation [3]: -0.7% (inactive) | outcome [4]: inactive | Potency [5]: inactive | Potency [6]: inactive | outcome [7]: inactive | max response [19]: -6.9% | Potency [8]: inactive | max response [9]: -14.4% | max response [10]: -21.4% (inactive) | activation [11]: 1.12% (inactive) | activation [12]: -0.747% (inactive) | activation [13]: 0.82% (inactive) | max response [14]: -3.96% (inactive) | Potency [15]: inactive | max response [16]: -1.48% (inactive) | max response [17]: -10.1% (inactive) | Potency [18]: inactive

CCOc1nc(NC)nc(NC(=O)NS(=O)(=O)c2ccccc2C(=O)OC)n1
Potency [1]: inactive | Potency [2]: inactive | activation [3]: 15% (inactive) | outcome [4]: inactive | Potency [5]: inactive | outcome [7]: inactive | Potency [8]: inactive | max response [9]: -10.6% | max response [10]: 20.8% (inactive) | activation [11]: -5.96% (inactive) | activation [12]: 1.48% (inactive) | activation [13]: 0.873% (inactive) | max response [14]: -5.58% (inactive) | Potency [15]: inactive | max response [16]: 13.3% (inactive) | max response [17]: 9.14% (inactive)

CC(Oc1cc(Cl)c(Cl)cc1Cl)C(=O)O (centres undefined)
Potency [1]: inactive | Potency [2]: inactive | activation [3]: -0.156% (inactive) | Potency [6]: inactive | outcome [7]: inactive | max response [19]: -8.77% | max response [9]: -19.8% | max response [10]: 1.54% (inactive) | activation [13]: 2.71% (inactive) | max response [14]: -0.109% (inactive) | Potency [15]: inactive | max response [16]: 15.3% (inactive) | max response [17]: 0.242% (inactive) | Potency [18]: inactive

CCOP(=O)(OCC)SCSCC
Potency [1]: inactive | Potency [2]: inactive | outcome [4]: inactive | Potency [5]: inactive | Potency [6]: inactive | outcome [7]: inactive | max response [19]: -4.7% | Potency [8]: inactive | max response [9]: -15.2% | max response [10]: -5.71% (inactive) | activation [11]: 4.72% (inactive) | activation [12]: -2% (inactive) | activation [13]: 0.0868% (inactive) | max response [14]: -4.89% (inactive) | Potency [15]: inactive | max response [16]: 2.19% (inactive) | max response [17]: -3.03% (inactive) | Potency [18]: inactive

C=CC(=O)OCCCCCC(C)C
Potency [1]: inactive | Potency [2]: inactive | outcome [4]: inactive | Potency [5]: inactive | Potency [6]: inactive | outcome [7]: inactive | max response [19]: -13.5% | Potency [8]: inactive | max response [9]: -15.4% | max response [10]: -5.23% (inactive) | activation [11]: -4.19% (inactive) | activation [12]: 1.07% (inactive) | activation [13]: -0.0847% (inactive) | max response [14]: -1.09% (inactive) | Potency [15]: inactive | max response [16]: 8.44% (inactive) | max response [17]: 4.71% (inactive) | Potency [18]: inactive
